The whole screen tested about 220,000 compounds, of which about 16,000 (7.3%) were called active. Roughly 25% stayed inconclusive and do not appear here. The call rests on the fitted dose curve; in most records, active means well fitted inhibition curve with a large enough effect (not every such curve was filed as active); inconclusive means small, poorly fitted or top-dose-only effect, or another doubt; inactive means no such curve, though single readings can be large or run the other way. What follows is part of a selection rich in actives, with near analogues and random picks from the rest. Entries that show only a call come without a potency.
Potency means the concentration at half of the fitted maximal effect.

In the test the target is Aldehyde dehydrogenase 1A1 (Homo sapiens) (UniProt P00352). As to the kind of experiment: qHTS Assay for Inhibitors of Aldehyde Dehydrogenase 1 (ALDH1A1). The conditions noted are these: Purified ALDH1A1, NADH fluorescence, propionaldehyde substrate; series mostly up to 75.3 µM.
Chain of Aldehyde dehydrogenase 1A1 (Homo sapiens) (P00352 whole entry, looked up): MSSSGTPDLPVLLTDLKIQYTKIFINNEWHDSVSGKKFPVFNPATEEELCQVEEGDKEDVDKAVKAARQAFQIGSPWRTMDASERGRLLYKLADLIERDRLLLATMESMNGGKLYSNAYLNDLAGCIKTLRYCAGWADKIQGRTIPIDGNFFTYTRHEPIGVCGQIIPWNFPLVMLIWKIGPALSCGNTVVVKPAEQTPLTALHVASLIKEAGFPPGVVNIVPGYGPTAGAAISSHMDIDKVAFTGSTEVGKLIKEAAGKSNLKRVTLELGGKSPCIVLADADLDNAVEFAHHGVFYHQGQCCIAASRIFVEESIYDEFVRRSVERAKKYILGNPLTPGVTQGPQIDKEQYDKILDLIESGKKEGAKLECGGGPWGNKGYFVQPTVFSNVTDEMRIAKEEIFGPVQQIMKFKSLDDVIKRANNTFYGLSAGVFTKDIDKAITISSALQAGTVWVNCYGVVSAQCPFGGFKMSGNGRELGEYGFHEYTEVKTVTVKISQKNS
On to `Cc1ccc(NC2=C(Cl)C(=O)OC2OC(=O)c2ccccc2C)cc1` (stereo not drawn), for which the Potency entry is “inactive”.

On to `Cn1c(=O)c2cc(S(=O)(=O)NCCC(=O)Nc3ccc(F)cc3F)ccc2n(C)c1=O`, for which the Potency entry is “inactive”.

Turning to `Cc1ccc(Oc2ccc(N)cc2)cc1`, the Potency is 17.8 µM (active).

Consider `COc1ccccc1CNS(=O)(=O)c1ccc(C)cc1`, for which the Potency result was “inactive”.

As to `O=C(Cc1ccc(Br)cc1)N1CCN(c2ccccn2)CC1`, the Potency entry is “inactive”.

Regarding `CCn1c(SCC(=O)c2ccc3ccccc3c2)nnc1-c1cccs1`, the Potency result was “inactive”.

Regarding `CC(/C=C/C1(O)C(C)CC(=O)CC1(C)C)OC1OC(CO)C(O)C(O)C1O` (stereo not drawn), the Potency entry is “inactive”.

As for `COc1ccc(Nc2nc(N)nc(CSC(=S)N3CCC(C)CC3)n2)cc1`, the Potency was 3.16 µM (active).

`Cc1cc(O)ccc1-c1cnc2ccccc2n1`: the Potency is 28.2 µM (active).

With `CC(=O)Nc1cccc(-c2nc3ccccc3s2)c1C`, the Potency entry was “inactive”.

On to `CN(C)S(=O)(=O)c1ccc2oc(SCC(=O)Nc3ccccc3F)nc2c1`, for which the Potency entry was “inactive”.

Regarding `CCN1CC(CN(C)Cc2nc(-c3ccc(Cl)cc3)no2)CC1=O` (stereo not drawn), the Potency result is “inactive”.

Turning to `Cc1ccc(O)c(NC(=S)NC(=O)COc2ccc(Br)cc2)c1`, the Potency result is “inactive”.

Regarding `O=C(COC(=O)c1ccc2c(c1)OCCO2)NCc1ccccc1`, the Potency entry was “inactive”.

In the case of `S=C(NCc1ccc2c(c1)OCO2)NCc1ccco1`, the Potency is 20 µM (active).

On to `CCCSc1nc2c(c(=O)n(C)c(=O)n2C)n1Cc1ccc(C)cc1`, for which the Potency was 25.1 µM (active).

On to `O=C(CC1CCCCC1)NCc1ccco1`, for which the Potency entry was “inactive”.

For the compound `CCc1ccc2c(c1)C1(NN=C(c3ccccc3)S1)C(=O)N2` (stereo not drawn), the Potency is 28.2 µM (active).

As for `COC(=O)c1sccc1NN1C(=O)c2ccccc2C1=O`, the Potency result is “inactive”.

On to `c1ccc2cc(OCCN3CCCC3)ccc2c1`, for which the Potency result was “inactive”.

`CN1CCN(C(=O)N2c3ccccc3CCc3ccccc32)CC1`: the Potency entry was “inactive”.

For `CC1CCCN(CCOCCOc2ccccc2-c2ccccc2)C1` (stereo not drawn), the Potency result is “inactive”.

On to `Cn1c(=O)c2c(ncn2CC(=O)N/N=C/c2cn[nH]c2-c2ccc(F)cc2)n(C)c1=O`, for which the Potency entry was “inactive”.

On to `COC(=O)CCCC1=CC2=CC(=O)C(C)(OC(=O)c3cccs3)C(=O)C2=CN1c1ccc(CO)cc1` (stereo not drawn), for which the activity, negative = inhibition was 3.06% [at 13.5 µM] (inactive).

For `Cc1ccc(NC(=O)C2CCCN(S(=O)(=O)c3c(C)noc3C)C2)c(C)c1` (stereo not drawn), the Potency result is “inactive”.

For `CSCCC(NC(=O)c1ccco1)C(=O)OCC(=O)Nc1ncc(Cl)c(C)c1Cl` (stereo not drawn), the Potency was 22.4 µM (active).

Consider `Cc1ccc(SCC(=O)Nc2ccc3c(c2)OCCO3)cc1`, for which the Potency result is “inactive”.

As for `Cc1cn(C2OC[C@@H](O)[C@@H]2CO)c(=O)[nH]c1=O` (stereo partly drawn), the Potency result was “inactive”.

`O=C(c1cccs1)C1C(c2ccc(Br)cc2)NC(=S)NC1(O)C(F)(F)F` (stereo not drawn): the Potency is 3.16 µM (active).

Consider `Cc1ccnc2nc(C(=O)OCC(=O)N(CC(C)C)CC(C)C)nn12`, for which the Potency result was “inactive”.

Turning to `COCCNS(=O)(=O)c1cc(Br)ccc1OC`, the Potency result is “inactive”.

Take `CCOc1ccc(NCCC(=O)c2ccc3c(c2)OCO3)cc1`: the Potency is 0.631 µM (active).

Take `COc1cc(OC)nc(NC(=O)CCl)n1`: the Potency entry was “inactive”.

Regarding `CC1CCCC(C)N1/N=C/c1ccccc1OC(F)F` (stereo not drawn), the Potency entry was “inactive”.

Consider `O=C(CSc1nnc(-c2ccco2)n1-c1ccccc1)NCCc1ccccc1`, for which the Potency result was “inactive”.

Consider `CSc1ccccc1C(=O)NCc1ccccc1`, for which the Potency entry was “inactive”.

As to `Cc1ccc2nc(C)cc(N/N=C/c3ccc(F)cc3)c2c1`, the Potency result was “inactive”.

Take `CCc1ccc(Oc2coc3cc(OC(=O)c4cc5ccccc5oc4=O)ccc3c2=O)cc1`: the Potency entry was “inactive”.

In the case of `C=CCN(c1ccccc1C(=O)NCC(=O)OCC)S(=O)(=O)c1ccc(C)cc1`, the Potency entry is “inactive”.

In the case of `COc1ccc(CN2CCCC(C(=O)c3ccc(Cl)cc3)C2)cc1Cn1cncn1` (stereo not drawn), the Potency result is “inactive”.

On to `O=C(Nc1ccccc1N1CCN(C(=O)c2ccccc2)CC1)c1ccc2c(c1)OCO2`, for which the Potency was 10 µM (active).

For the compound `N#Cc1ccc(CSc2nnc(-c3ccccn3)n2-c2ccc(Cl)cc2)cc1`, the Potency entry was “inactive”.

Take `COc1cccc2c1OCC(CN1CCN(C3CCCCC3)C(CCO)C1)=C2` (stereo not drawn): the Potency entry was “inactive”.

With `N=c1c2c3c(sc2nc2n1CCCCC2)CCCC3`, the Potency entry is “inactive”.

Regarding `Cc1cc(C)nc(NC(=O)Nc2ccccc2C(F)(F)F)n1`, the Potency was 35.5 µM (active).

Take `CCOC(=O)N1CCN(C(=O)Cc2ccc(-n3c(=S)[nH]c4ccccc4c3=O)cc2)CC1`: the Potency result was “inactive”.

Regarding `COc1ccc(-n2c(C)cc(C(=O)CN3C(=O)NC4(CCc5ccccc54)C3=O)c2C)cc1` (stereo not drawn), the Potency result is “inactive”.

Regarding `CC(C)(C)C(=O)/C(C#N)=C/c1ccc(O)cc1`, the Potency is 1.58 µM (active).

As to `COC(=O)c1cc(C(=O)OCC(=O)Nc2cc(C)on2)cc([N+](=O)[O-])c1`, the Potency entry was “inactive”.

Regarding `O=C(O)Cc1csc(-c2cccc(Oc3ccccc3)c2)n1`, the Potency entry was “inactive”.

With `CC(Nc1oc(-c2ccccc2)nc1-c1ccccc1)c1ccccc1` (stereo not drawn), the Potency result is “inactive”.

On to `Cn1cc(CN2CCC(C(O)CCc3ccccc3)CC2)c(-c2ccccc2F)n1` (stereo not drawn), for which the Potency entry was “inactive”.

For the compound `Cc1ccc(S(=O)(=O)Nc2nc(N)n(-c3ccccc3)n2)cc1`, the Potency entry is “inactive”.

For `CCOc1ccc(NS(=O)(=O)c2ccc(OCC(=O)NCCCOC)cc2)cc1`, the Potency entry was “inactive”.

As for `CCc1nnc(NS(=O)(=O)c2ccc(N=Cc3c(C)[nH]n(-c4ccc(C)cc4)c3=O)cc2)s1`, the Potency result is “inactive”.

For the compound `CCC(c1nnnn1Cc1ccco1)N(CCc1ccccc1)Cc1cc2ccc(OC)cc2[nH]c1=O` (stereo not drawn), the Potency is 10 µM (active).

Turning to `COCCn1c(CN(Cc2ccccc2)Cc2ccccc2)nc2c1c(=O)n(C)c(=O)n2C`, the Potency result is “inactive”.

Consider `CN(C)S(=O)(=O)c1cccc(NC(=S)N/N=C/C(=O)c2ccccc2)c1`, for which the Potency was 8.91 µM (active).

Regarding `Cn1c(NN)nc2sc3c(c2c1=O)CCC3`, the Potency result is “inactive”.

Turning to `C/C(N)=C(/C#N)C(=O)COC(=O)C1CCN(C(=O)c2ccc(Cl)cc2)CC1`, the Potency result is “inactive”.

With `O=C1CSC(c2cccc(F)c2)N1c1ccccc1F` (stereo not drawn), the Potency is 14.1 µM (active).

Turning to `C=CCn1c(=N)n(CC(O)COc2ccc(OC)cc2)c2ccccc21` (stereo not drawn), the Potency entry is “inactive”.

Take `Cc1ccc(S(=O)(=O)NCCSc2ccccc2)cc1[N+](=O)[O-]`: the Potency was 7.08 µM (active).

As for `O=C1N=C(N2CCOCC2)S/C1=C\C=C/c1ccccc1`, the Potency result was “inactive”.

Consider `S=C(NCCCc1cnc[nH]1)NCCCN(Cc1ccc(Cl)c(Cl)c1)c1ccc(Br)cn1`, for which the Potency entry was “inactive”.

Consider `O=C(CN1C(=O)COc2ccccc21)Nc1ccc(F)cc1`, for which the Potency is 22.4 µM (active).

On to `CCN1CCN(CC(=O)Nc2sc3c(c2C#N)CCC3)CC1`, for which the Potency entry was “inactive”.

As to `COc1ccc(C)cc1-n1nnnc1SCC(=O)c1cc(C)n(Cc2ccco2)c1C`, the Potency was 15.8 µM (active).

For `O=C(Cc1c(F)cccc1Cl)Nc1ccc(-n2cnnn2)cc1`, the Potency result was “inactive”.

As to `O=[N+]([O-])c1ccc2oc(-c3cccc(O)c3)nc2c1`, the Potency entry is “inactive”.

Consider `C=CCN1C(=O)C(O)(CC(=O)c2ccccn2)c2ccccc21` (stereo not drawn), for which the Potency is 0.355 µM (active).

On to `CC(C)(C)n1cnnc1Sc1ccc([N+](=O)[O-])cn1`, for which the Potency result was “inactive”.

`Cc1ccnc(-n2sc3ccccc3c2=O)n1`: the Potency is 1.26 µM (active).

As for `COc1cc(C(=S)N2CCOCC2)cc(OC)c1OC(=O)c1cc([N+](=O)[O-])c(C)c([N+](=O)[O-])c1`, the Potency entry is “inactive”.

In the case of `Cc1cccc(-n2cc(CN3CCN(C(=O)c4ncn[nH]4)CC3)c(-c3cccc(F)c3)n2)c1`, the Potency result is “inactive”.

Turning to `Cc1ccc2c(c1)C(c1ccccc1)N(C(=O)c1ccc(S(=O)(=O)N3CCOCC3)cc1)CC(=O)N2` (stereo not drawn), the Potency was 7.94 µM (active).

Regarding `N#Cc1ncc(C(F)(F)F)cc1Oc1cccnc1`, the Potency entry is “inactive”.

`C=CCn1c(COc2ccccc2C)nnc1SCC(=O)O`: the Potency result is “inactive”.

With `N#C/C(=C\c1ccc(O)c(O)c1)C(=O)NCc1ccccc1`, the Potency entry was “inactive”.

For the compound `COc1ccc(N2C(=O)C(CC(=O)Nc3ccccc3)N(Cc3ccc(OC)c(OC)c3)C2=O)cc1` (stereo not drawn), the Potency result was “inactive”.

As for `COc1ccc(S(=O)(=O)N2CCCCCC2)cc1C(=O)OCC(=O)Nc1cc(C)on1`, the Potency entry was “inactive”.

As to `CC1CN(C2CCCCC2)c2nc3c(c(=O)n(C)c(=O)n3C)n2C1` (stereo not drawn), the Potency entry is “inactive”.

As to `Oc1c(C=Nc2cccc3nsnc23)ccc2ccccc12`, the Potency was 2.82 µM (active).

For `Cc1ccc(C)n1NC(=O)c1ccc([N+](=O)[O-])cc1`, the Potency entry was “inactive”.

With `CCOC(=O)c1c(-c2ccc(C)cc2C)csc1NC(=O)CSc1nnnn1C`, the Potency entry was “inactive”.

On to `COc1ccc(N2C(=O)CC(SC(C)C)C2=O)cc1` (stereo not drawn), for which the Potency entry was “inactive”.

Regarding `Cc1ccc(C(=O)NC(=S)Nc2ccc(N3CCOCC3)cc2)cc1`, the Potency is 11.2 µM (active).

Take `O=C(NNC(=O)C1CCN(c2ncccn2)CC1)c1ccccc1`: the Potency entry was “inactive”.

In the case of `COc1ccc(C)cc1NC(=O)CSc1nnc(CC(=O)Nc2ccccc2F)n1C`, the Potency result was “inactive”.

On to `COc1cc(C(=O)OCc2ccc([N+](=O)[O-])cc2)cc(OC)c1OC`, for which the Potency entry was “inactive”.

Regarding `CCN(CC(=O)NCc1cccs1)S(=O)(=O)c1ccc(NC(C)=O)cc1`, the Potency result is “inactive”.

Regarding `Cn1nc(-c2ccccc2)c(CO)c1Sc1ccccc1`, the Potency entry is “inactive”.

In the case of `Cc1noc(C)c1COc1cccc(C(=O)Nc2cccnc2)c1`, the Potency entry is “inactive”.

For the compound `CCCN(C(=O)CSc1nnnn1C)c1c(N)n(Cc2ccccc2)c(=O)[nH]c1=O`, the Potency result is “inactive”.

On to `O=[N+]([O-])c1cc(S(=O)(=O)CCCN2CCOCC2)ccc1F`, for which the Potency result was “inactive”.

As for `N#Cc1c2c(c(-c3ccccc3)[nH]c1=O)CCCC2`, the Potency entry was “inactive”.

In the case of `COC(=O)C(NC(=O)c1ccc(OC)cc1)(Nc1ncc(S(=O)(=O)c2ccc([N+](=O)[O-])cc2)s1)C(F)(F)F` (stereo not drawn), the Potency result is “inactive”.

For the compound `CCCCN1C(=S)NC[C@@H]1C(C)CC` (stereo partly drawn), the Potency entry is “inactive”.

For `O=c1[nH]c(SCc2ccccc2)nnc1-c1ccccc1`, the Potency entry is “inactive”.

As to `CCOc1ccc(NC(=O)CN(C)CC(=O)NC(C)c2ccccc2)cc1OCC` (stereo not drawn), the Potency entry is “inactive”.

For `O=C(CSc1nncs1)NC1CCCc2ccccc21` (stereo not drawn), the Potency result was “inactive”.

As to `Cc1cc(C)cc(OCC(=O)NCc2cc(C)nc3ccccc23)c1`, the Potency entry is “inactive”.

For the compound `CN(C)C(CNC(=O)Cc1ccc([N+](=O)[O-])cc1)c1ccccc1` (stereo not drawn), the Potency entry is “inactive”.

Source of the values: PubChem BioAssay AID1030 (National Center for Advancing Translational Sciences (NCATS), 2008).
